Legend:
Test in all cases: DAPPL (digital affinity profiling via proximity ligation, sequencing); 10 mM Tris-HCl pH 7.5, 50 mM NaCl, 1 mM DTT, 4% glycerol, room temperature, 30 min; GST-TFs on glutathione beads, 16-mer random dsDNA library, 0.1% formaldehyde crosslink after washing; high values mean tight binding
FEV = molecular target: T1, FEV (Homo sapiens, UniProt Q99581 1-238); details: protein: recombinant; tags: N-terminal GST; dsDNA, one strand shown
T1 sequence: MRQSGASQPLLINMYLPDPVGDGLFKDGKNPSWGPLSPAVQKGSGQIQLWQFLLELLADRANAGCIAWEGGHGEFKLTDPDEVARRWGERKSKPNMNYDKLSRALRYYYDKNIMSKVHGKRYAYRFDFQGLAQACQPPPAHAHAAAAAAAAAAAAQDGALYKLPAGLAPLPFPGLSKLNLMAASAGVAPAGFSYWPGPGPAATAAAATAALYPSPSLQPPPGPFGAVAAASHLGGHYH
Procedure, shortened: (§1)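 Binding signal is each hexamer's read frequency for a factor divided by its frequency in the tag-only sample. The factors were GST-fused human transcription factors from yeast, captured on glutathione beads, DNA-barcoded and pooled with that sample. Pools were incubated with 200 nmole of a random double-stranded 16-mer DNA library in Tris/NaCl/DTT/glycerol buffer at room temperature for 30 min, then washed, crosslinked with 0.1% formaldehyde, proximity-ligated with BsaI/T4 ligase (1 h, 37 °C), PCR-amplified and sequenced on an Illumina NextSeq500.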

ETV5 = ETV5 (Homo sapiens, UniProt P41161 1-510); details: protein: recombinant; tags: N-terminal GST; dsDNA, one strand shown
Procedure, shortened: as §1

HSF1 = HSF1 (Homo sapiens, UniProt Q00613 1-529); details: protein: recombinant; tags: N-terminal GST; chain copies: 3; dsDNA, one strand shown
Procedure, shortened: as §1

SPIC = molecular target: T2, SPIC (Homo sapiens, UniProt Q8N5J4 1-248); details: protein: recombinant; tags: N-terminal GST; dsDNA, one strand shown
T2 sequence: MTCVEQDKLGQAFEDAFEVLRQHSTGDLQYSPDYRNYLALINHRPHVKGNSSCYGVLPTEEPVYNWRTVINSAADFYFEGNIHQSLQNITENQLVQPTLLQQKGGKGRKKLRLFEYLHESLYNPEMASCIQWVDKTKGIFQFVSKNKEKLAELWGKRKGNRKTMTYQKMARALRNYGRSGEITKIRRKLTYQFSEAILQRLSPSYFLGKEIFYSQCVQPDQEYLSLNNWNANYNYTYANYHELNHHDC
Procedure, shortened: as §1

ELF4 = ELF4 (Homo sapiens, UniProt Q99607 1-663); details: protein: recombinant; tags: N-terminal GST; dsDNA, one strand shown
Procedure, shortened: as §1

ELK4 = molecular target: T3, ELK4 (Homo sapiens, UniProt P28324-2 1-405); details: protein: recombinant; tags: N-terminal GST; dsDNA, one strand shown
T3 sequence: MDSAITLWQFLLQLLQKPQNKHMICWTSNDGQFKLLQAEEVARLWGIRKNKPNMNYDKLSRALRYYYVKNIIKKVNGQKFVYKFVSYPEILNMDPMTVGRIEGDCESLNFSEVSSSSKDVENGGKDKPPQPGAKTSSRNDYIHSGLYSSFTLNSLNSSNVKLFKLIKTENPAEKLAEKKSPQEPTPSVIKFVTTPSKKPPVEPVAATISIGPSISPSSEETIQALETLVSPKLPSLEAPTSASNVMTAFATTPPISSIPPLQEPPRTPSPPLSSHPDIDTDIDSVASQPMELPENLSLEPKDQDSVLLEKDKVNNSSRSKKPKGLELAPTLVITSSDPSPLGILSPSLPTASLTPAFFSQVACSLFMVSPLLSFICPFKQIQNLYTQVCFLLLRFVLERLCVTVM
Procedure, shortened: as §1

ETV2 = molecular target: T4, ETV2 (Homo sapiens, UniProt O00321 1-342); details: protein: recombinant; tags: N-terminal GST; dsDNA, one strand shown
T4 sequence: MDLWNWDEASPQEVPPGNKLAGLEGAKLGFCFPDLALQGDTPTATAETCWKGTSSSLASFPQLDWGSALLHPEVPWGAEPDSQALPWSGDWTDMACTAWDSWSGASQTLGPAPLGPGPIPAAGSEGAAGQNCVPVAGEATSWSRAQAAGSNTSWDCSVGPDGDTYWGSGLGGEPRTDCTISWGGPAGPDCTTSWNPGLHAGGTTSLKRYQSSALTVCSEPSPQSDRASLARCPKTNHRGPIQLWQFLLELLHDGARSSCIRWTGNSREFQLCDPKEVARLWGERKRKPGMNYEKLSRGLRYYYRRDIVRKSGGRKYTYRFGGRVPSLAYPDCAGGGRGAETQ
Procedure, shortened: as §1

ELF3 = molecular target: T5, ELF3 (Homo sapiens, UniProt P78545 1-371); details: protein: recombinant; tags: N-terminal GST; dsDNA, one strand shown
T5 sequence: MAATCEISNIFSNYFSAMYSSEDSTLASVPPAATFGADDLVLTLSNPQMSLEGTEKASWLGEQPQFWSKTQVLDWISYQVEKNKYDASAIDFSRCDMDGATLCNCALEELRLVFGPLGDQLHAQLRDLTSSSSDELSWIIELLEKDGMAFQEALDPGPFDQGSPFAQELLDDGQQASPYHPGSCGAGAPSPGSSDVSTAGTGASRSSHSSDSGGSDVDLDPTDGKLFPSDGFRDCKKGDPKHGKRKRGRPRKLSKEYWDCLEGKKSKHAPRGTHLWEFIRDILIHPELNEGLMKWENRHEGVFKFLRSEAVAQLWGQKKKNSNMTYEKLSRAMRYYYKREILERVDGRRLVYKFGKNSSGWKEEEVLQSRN
Procedure, shortened: as §1

CRX = CRX (Homo sapiens, UniProt O43186 1-299); details: protein: recombinant; tags: N-terminal GST; dsDNA, one strand shown
Procedure, shortened: as §1

ETV1 = ETV1 (Homo sapiens, UniProt P50549 1-477); details: protein: recombinant; tags: N-terminal GST; dsDNA, one strand shown
Procedure, shortened: as §1

ERF = molecular target: T6, ERF (Homo sapiens, UniProt P50548 1-548); details: protein: recombinant; tags: N-terminal GST; dsDNA, one strand shown
T6 sequence: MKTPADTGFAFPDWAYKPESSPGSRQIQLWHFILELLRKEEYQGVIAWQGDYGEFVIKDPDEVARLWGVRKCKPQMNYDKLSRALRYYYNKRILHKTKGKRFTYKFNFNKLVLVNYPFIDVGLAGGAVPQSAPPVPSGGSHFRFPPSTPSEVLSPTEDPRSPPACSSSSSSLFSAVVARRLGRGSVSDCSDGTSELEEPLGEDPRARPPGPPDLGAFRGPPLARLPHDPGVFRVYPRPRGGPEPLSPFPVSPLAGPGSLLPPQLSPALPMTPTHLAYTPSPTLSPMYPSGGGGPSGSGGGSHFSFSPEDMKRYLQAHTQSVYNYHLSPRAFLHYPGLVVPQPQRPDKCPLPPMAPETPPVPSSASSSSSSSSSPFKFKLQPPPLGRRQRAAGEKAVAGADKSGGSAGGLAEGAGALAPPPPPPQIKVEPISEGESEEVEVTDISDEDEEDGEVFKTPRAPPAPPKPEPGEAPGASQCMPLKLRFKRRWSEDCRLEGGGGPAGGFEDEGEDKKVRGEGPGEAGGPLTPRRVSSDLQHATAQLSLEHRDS
Procedure, shortened: as §1

ETV3L = molecular target: T7, ETV3L (Homo sapiens, UniProt Q6ZN32 1-361); details: protein: recombinant; tags: N-terminal GST; dsDNA, one strand shown
T7 sequence: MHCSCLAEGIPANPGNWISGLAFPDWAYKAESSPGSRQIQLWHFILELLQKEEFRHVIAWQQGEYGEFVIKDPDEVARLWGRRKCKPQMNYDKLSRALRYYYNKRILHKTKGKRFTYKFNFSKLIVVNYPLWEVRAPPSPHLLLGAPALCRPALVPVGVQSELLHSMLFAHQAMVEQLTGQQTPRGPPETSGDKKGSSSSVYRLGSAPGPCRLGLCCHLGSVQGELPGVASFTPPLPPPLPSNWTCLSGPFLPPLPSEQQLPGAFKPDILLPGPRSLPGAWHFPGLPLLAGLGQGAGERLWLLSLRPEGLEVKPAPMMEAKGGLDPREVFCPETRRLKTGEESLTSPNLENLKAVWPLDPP
Procedure, shortened: as §1

ETS2 = molecular target: T8, ETS2 (Homo sapiens, UniProt P15036 1-469); details: protein: recombinant; tags: N-terminal GST; dsDNA, one strand shown
T8 sequence: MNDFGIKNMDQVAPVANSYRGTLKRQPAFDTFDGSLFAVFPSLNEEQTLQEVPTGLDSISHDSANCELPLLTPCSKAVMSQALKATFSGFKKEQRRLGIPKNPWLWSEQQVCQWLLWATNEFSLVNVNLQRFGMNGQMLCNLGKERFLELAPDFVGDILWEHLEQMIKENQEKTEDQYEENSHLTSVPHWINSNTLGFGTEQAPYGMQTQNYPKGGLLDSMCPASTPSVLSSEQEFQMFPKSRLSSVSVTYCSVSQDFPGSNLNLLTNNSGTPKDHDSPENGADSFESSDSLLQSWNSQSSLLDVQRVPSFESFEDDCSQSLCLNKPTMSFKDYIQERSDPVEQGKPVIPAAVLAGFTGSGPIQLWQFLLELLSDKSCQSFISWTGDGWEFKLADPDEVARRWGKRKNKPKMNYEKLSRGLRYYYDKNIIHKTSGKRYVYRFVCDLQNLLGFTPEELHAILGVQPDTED
Procedure, shortened: as §1

SPDEF = molecular target: T9, SPDEF (Homo sapiens, UniProt O95238 1-335); details: protein: recombinant; tags: N-terminal GST; dsDNA, one strand shown
T9 sequence: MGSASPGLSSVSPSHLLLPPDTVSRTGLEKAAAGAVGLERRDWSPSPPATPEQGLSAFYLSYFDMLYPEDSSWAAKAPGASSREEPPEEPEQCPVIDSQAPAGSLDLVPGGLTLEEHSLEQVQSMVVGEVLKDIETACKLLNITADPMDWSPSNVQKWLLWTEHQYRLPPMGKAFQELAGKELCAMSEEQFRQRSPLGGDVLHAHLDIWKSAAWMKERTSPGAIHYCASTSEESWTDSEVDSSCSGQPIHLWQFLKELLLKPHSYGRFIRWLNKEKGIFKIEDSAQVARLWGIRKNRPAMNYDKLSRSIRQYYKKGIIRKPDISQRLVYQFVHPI
Procedure, shortened: as §1

ETV7 = molecular target: T10, ETV7 (Homo sapiens, UniProt Q9Y603 1-341); details: protein: recombinant; tags: N-terminal GST; dsDNA, one strand shown
T10 sequence: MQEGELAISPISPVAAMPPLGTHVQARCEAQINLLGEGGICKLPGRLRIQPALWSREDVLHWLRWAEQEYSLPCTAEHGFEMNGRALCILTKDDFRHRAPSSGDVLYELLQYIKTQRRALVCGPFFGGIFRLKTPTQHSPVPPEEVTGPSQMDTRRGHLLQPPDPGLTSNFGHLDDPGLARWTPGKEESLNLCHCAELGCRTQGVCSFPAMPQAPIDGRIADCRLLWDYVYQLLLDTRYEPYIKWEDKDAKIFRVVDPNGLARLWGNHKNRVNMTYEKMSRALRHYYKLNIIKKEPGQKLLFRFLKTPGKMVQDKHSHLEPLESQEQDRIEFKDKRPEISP
Procedure, shortened: as §1

ELF5 = molecular target: T11, ELF5 (Homo sapiens, UniProt Q9UKW6-2 1-255); details: protein: recombinant; tags: N-terminal GST; dsDNA, one strand shown
T11 sequence: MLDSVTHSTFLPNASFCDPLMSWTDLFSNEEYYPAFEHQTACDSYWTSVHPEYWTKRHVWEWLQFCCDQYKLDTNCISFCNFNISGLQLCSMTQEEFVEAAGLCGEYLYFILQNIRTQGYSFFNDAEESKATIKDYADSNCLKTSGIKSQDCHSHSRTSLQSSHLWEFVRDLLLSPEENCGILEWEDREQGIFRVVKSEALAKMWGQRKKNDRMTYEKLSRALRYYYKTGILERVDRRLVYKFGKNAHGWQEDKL
Procedure, shortened: as §1

ETV3 = molecular target: T12, ETV3 (Homo sapiens, UniProt P41162-2 1-143); details: protein: recombinant; tags: N-terminal GST; dsDNA, one strand shown
T12 sequence: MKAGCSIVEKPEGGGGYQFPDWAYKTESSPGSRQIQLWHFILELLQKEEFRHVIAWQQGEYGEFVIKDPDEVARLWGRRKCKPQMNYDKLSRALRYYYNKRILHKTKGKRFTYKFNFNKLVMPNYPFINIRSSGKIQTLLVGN
Procedure, shortened: as §1

ETV6 = ETV6 (Homo sapiens, UniProt P41212 1-452); details: protein: recombinant; tags: N-terminal GST; dsDNA, one strand shown
Procedure, shortened: as §1

Chain of ELF4 (Q99607 whole entry): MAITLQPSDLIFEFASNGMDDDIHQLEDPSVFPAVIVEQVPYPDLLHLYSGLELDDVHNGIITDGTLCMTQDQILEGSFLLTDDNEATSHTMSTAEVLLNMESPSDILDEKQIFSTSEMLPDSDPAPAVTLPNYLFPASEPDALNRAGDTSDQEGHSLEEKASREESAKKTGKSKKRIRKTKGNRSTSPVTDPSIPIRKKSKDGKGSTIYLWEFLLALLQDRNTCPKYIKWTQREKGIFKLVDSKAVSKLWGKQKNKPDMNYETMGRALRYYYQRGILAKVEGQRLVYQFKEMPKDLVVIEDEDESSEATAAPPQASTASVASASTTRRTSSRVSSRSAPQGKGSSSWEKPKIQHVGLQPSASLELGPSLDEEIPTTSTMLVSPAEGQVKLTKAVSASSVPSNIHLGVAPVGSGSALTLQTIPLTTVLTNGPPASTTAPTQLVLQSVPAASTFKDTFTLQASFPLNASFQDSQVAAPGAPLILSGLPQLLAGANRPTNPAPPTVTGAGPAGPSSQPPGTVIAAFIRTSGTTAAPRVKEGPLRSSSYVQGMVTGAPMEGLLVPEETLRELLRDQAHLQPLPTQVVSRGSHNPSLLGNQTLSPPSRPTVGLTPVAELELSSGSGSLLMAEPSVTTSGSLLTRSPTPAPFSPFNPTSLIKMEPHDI
Chain of HSF1 (Q00613 whole entry): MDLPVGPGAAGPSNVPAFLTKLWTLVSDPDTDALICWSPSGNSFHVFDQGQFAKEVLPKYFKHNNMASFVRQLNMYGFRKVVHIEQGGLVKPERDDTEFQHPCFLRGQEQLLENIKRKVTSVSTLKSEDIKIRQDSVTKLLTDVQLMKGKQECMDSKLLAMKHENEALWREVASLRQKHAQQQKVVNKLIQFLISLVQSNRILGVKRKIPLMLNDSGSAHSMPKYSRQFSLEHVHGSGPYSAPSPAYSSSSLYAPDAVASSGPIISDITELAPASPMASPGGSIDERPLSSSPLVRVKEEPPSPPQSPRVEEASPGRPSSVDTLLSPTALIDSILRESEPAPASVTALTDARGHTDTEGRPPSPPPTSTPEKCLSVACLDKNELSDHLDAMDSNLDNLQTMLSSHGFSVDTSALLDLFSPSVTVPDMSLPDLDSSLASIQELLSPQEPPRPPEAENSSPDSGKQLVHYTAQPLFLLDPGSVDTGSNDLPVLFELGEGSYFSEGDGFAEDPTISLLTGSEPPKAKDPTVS
Chain of ETV6 (P41212 whole entry): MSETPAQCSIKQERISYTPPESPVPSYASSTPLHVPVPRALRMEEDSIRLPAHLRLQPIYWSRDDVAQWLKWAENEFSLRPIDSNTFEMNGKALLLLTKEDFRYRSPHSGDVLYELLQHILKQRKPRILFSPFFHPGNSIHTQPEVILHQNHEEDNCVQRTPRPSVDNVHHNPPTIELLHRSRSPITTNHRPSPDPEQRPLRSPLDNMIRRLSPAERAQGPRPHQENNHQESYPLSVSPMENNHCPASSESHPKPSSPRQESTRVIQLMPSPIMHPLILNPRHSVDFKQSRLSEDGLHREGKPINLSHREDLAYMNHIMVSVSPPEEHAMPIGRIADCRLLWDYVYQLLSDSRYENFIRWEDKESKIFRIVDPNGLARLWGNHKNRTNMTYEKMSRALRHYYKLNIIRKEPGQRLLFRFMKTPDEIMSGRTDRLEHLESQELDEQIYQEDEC
Chain of ETV1 (P50549 whole entry): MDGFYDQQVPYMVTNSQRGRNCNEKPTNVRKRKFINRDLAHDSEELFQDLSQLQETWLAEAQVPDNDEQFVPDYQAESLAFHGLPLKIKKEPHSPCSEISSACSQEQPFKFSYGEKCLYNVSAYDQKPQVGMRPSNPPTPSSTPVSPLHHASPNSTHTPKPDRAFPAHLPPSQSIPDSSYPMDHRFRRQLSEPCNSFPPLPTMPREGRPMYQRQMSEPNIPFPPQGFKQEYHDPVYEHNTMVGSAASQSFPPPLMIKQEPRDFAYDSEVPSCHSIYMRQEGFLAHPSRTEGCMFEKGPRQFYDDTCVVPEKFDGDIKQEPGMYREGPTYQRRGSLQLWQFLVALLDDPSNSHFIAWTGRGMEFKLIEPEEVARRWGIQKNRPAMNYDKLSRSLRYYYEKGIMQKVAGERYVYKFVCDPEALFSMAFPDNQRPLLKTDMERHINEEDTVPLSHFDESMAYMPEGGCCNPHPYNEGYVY
Chain of CRX (O43186 whole entry): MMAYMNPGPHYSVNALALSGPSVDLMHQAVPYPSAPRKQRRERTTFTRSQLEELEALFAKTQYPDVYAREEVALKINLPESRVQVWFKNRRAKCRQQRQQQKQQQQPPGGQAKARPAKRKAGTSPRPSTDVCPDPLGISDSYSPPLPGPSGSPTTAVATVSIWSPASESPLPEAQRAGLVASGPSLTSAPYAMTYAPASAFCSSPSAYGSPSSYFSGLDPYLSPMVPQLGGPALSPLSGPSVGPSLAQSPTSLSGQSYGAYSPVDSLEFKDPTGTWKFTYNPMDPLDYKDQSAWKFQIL
Chain of ETV5 (P41161 whole entry): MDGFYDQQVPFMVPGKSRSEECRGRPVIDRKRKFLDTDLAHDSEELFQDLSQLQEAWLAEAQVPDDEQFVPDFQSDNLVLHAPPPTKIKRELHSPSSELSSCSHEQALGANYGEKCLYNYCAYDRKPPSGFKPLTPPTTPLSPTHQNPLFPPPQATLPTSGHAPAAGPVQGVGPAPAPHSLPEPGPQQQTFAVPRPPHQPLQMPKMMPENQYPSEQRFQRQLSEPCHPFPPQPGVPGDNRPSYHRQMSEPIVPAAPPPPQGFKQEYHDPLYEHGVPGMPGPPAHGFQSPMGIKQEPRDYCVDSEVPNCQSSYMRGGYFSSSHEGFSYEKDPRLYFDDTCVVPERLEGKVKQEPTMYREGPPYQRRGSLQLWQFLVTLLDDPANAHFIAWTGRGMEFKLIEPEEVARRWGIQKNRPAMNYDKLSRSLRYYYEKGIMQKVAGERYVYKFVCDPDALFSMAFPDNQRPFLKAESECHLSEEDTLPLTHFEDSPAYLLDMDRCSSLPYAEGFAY

CGTTTT
binding signal (FEV): 1.19 fold enrichment (6-mer frequency, TF over GST control) | binding signal (ETV5): 1.21 fold enrichment (6-mer frequency, TF over GST control) | binding signal (HSF1): 1.12 fold enrichment (6-mer frequency, TF over GST control) | binding signal (SPIC): 1.29 fold enrichment (6-mer frequency, TF over GST control) | binding signal (ELF4): 1.16 fold enrichment (6-mer frequency, TF over GST control) | binding signal (ELK4): 1.22 fold enrichment (6-mer frequency, TF over GST control) | binding signal (ETV2): 1.35 fold enrichment (6-mer frequency, TF over GST control) | binding signal (ELF3): 1.08 fold enrichment (6-mer frequency, TF over GST control) | binding signal (CRX): 1.04 fold enrichment (6-mer frequency, TF over GST control) | binding signal (ETV1): 1.17 fold enrichment (6-mer frequency, TF over GST control) | binding signal (ERF): 1.15 fold enrichment (6-mer frequency, TF over GST control) | binding signal (ETV3L): 1.29 fold enrichment (6-mer frequency, TF over GST control) | binding signal (ETS2): 1.16 fold enrichment (6-mer frequency, TF over GST control) | binding signal (SPDEF): 1.14 fold enrichment (6-mer frequency, TF over GST control) | binding signal (ETV7): 1.25 fold enrichment (6-mer frequency, TF over GST control) | binding signal (ELF5): 1.14 fold enrichment (6-mer frequency, TF over GST control) | binding signal (ETV3): 1.21 fold enrichment (6-mer frequency, TF over GST control) | binding signal (ETV6): 1.24 fold enrichment (6-mer frequency, TF over GST control)
